Records with an inconclusive call do not appear. The source made the active and inactive calls. Unless noted, the call rests on the fitted dose curve; in most records, active means well fitted curve in either direction with a large enough effect (not every such curve was filed as active); inconclusive means small, poorly fitted or top-dose-only effect, or another doubt; inactive means flat fitted curve, though single readings scatter.
Columns and labels:
[1] = AP1 Signaling Pathway (AID 357); conditions: ME-180 AP-1-bla reporter, EGF-induced, beta-lactamase ratio, 5 h; at 17.2 µM (top of the series) unless noted;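 further: ME-180 reporter cells stimulated with EGF at its EC50 level; on the % scale 0 is the no-effect control and ±100 the full control effect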
Outline: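 Modulation of EGF-driven AP-1 transcription was assessed with a beta-lactamase reporter in ME-180 cells. Compound and EC50 EGF were co-incubated 5 hours at 37 °C before 2.5-hour CCF4 loading at room temperature and dual-emission reading.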

[2] = Stat Signaling Pathway (AID 446); conditions: ME-180 SIE beta-lactamase reporter, IL-6 stimulated, 5 h; at 17.2 µM (top of the series) unless noted;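 further: ME-180 cervical cancer cells given 40 pM IL-6 alongside compound; SIE-controlled beta-lactamase reporter measured as 460/530 nm FRET emission ratio; on the % scale 0 is the no-effect control and ±100 the full control effect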
Outline: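 FRET read-out (405 nm excitation, 460/530 nm emission) of a beta-lactamase reporter under a STAT-inducible element in ME-180 cervical carcinoma cells. Cells with compound receive 40 pM IL-6 for 5 h. Values are normalised to AC90 stimulation and AC90 JAK-inhibitor controls.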

[3] = target: Glucocorticoid receptor (Homo sapiens) (UniProt P04150); assay: GR-GFP Redistribution (AID 450;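 active means compounds whose dose series gives a full or clear partial fitted curve of increased nuclear translocation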; further: potency means the concentration at half of the fitted maximal effect)
Glucocorticoid receptor (Homo sapiens), sequence (P04150 whole entry, looked up, the tested form may be a part): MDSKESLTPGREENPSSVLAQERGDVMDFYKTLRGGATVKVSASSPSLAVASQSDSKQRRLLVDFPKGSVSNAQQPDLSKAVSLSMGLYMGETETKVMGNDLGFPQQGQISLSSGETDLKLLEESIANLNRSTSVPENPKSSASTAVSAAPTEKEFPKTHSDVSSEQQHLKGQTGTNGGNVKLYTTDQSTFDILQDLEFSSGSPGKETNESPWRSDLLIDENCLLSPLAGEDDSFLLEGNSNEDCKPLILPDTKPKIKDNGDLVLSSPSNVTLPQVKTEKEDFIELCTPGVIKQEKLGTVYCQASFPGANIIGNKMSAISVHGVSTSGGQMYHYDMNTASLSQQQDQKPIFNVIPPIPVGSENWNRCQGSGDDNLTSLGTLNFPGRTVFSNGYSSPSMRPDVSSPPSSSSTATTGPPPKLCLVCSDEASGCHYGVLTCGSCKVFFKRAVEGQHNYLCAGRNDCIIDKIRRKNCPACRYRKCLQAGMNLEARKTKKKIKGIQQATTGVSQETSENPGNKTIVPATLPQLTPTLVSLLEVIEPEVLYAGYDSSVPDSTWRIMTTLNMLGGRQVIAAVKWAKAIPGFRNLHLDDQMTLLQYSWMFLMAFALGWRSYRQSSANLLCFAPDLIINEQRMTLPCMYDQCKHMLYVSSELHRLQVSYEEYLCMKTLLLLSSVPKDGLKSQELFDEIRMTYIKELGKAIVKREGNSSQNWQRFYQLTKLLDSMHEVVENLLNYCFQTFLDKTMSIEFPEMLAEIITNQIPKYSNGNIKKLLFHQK

[4] = qHTS Assay for Identification of Small Molecule Agonists for Hypoxia Response Element Signaling Pathway (AID 914; active means well fitted activation curve with a large enough effect in the signal ratio, with a control signal flat, not every such curve was filed as active; the % refers to the signal ratio; further: potency means the concentration at half of the fitted maximal effect; on activation: % of control where 0% means no effect); conditions: ME-180 (cervical carcinoma) HRE-bla reporter, beta-lactamase ratio, CoCl2, 17 h; activation: hits give high values
Outline: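 HRE-bla ME-180 cells, overnight plating in Opti-MEM with 0.5% dialyzed FBS; cpd titration + EC50 CoCl2, 17 h, 37 degrees Celsius; CCF4 2.5 h RT; 460/530 nm ratio; AC50.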

[5] = target: Cytochrome P450 1A2 (Homo sapiens) (UniProt P05177); assay: p450-cyp1a2 (AID 410; calls by dose curve; further: potency means the concentration at half of the fitted maximal effect;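 on activity change, negative = inhibition: -100% = full effect of reference inhibitor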)
Cytochrome P450 1A2 (Homo sapiens), sequence (P05177 whole entry, looked up): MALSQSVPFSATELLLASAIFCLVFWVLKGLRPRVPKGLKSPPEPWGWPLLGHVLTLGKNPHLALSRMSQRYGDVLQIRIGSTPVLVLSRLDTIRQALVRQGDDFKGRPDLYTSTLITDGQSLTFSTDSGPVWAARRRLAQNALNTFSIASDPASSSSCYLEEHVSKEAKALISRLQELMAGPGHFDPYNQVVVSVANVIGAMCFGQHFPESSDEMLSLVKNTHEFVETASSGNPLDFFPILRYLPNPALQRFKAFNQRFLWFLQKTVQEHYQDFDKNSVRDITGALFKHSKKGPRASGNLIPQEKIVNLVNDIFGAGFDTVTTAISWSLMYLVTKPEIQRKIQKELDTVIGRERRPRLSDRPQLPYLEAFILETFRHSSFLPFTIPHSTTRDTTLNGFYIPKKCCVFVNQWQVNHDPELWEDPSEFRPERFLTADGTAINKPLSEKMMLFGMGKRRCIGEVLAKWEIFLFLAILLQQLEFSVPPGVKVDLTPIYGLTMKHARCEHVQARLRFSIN
Outline: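 Read-out is luminescence from luciferin produced by CYP1A2 demethylation of Luciferin-ME (100uM, at Km). Detection reagent stopped the 60 min NADPH-dependent reaction; signals were normalized to 57 uM furafylline.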

[6] = target: Glucocorticoid receptor (Homo sapiens) (UniProt P04150); assay: GR-EFC Redistribution (AID 451; calls by dose curve; further: potency means the concentration at half of the fitted maximal effect); conditions: CHO-K1 GR-EFC translocation, beta-gal luminescence, 2 h
Outline: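 CHO-K1 cells stably expressing nuclear-localized β-gal enzyme acceptor and GR fused C-terminally to the enzyme donor fragment; ligand-driven nuclear translocation restores β-gal by complementation. Compounds titrated up to 46 uM final, 2 h at 37 °C; luminescence read.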

[7] = target: Cytochrome P450 3A4 (Homo sapiens) (UniProt P08684); assay: qHTS Assay for Activators of Cytochrome P450 3A4 (AID 885; active means well fitted curve in the direction sought with a large enough effect; an effect the other way counts as inactive or inconclusive; further: nearly all actives have a fitted effect of over 65% in size)
Cytochrome P450 3A4 (Homo sapiens), sequence (P08684 whole entry, looked up): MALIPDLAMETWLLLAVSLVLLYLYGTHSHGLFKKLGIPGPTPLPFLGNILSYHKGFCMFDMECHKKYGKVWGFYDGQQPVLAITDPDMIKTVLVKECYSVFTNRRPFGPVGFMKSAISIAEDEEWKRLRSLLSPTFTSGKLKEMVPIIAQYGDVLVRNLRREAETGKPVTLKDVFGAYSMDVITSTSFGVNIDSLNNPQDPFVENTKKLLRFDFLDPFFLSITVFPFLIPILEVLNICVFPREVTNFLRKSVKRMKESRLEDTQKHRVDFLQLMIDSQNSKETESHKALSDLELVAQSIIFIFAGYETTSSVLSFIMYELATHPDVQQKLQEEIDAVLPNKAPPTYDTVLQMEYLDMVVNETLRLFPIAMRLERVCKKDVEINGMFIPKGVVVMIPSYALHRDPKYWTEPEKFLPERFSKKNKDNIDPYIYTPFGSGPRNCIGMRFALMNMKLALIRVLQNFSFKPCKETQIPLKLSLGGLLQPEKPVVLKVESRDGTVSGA
Outline: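 Luminescent readout of luciferin formed from 25 uM Luciferin-PPXE (KM level) by 20 nM CYP3A4 in 200 mM KPO4, with 60 min NADPH-driven reaction at room temperature after 10 min compound exposure. Ketoconazole (57 uM) defined 100% inhibition.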

[8] = target: Cytochrome P450 2D6 (Homo sapiens) (UniProt P10635); assay: qHTS Assay for Inhibitors and Substrates of Cytochrome P450 2D6 (AID 891; active means well fitted curve in the direction sought with a large enough effect; an effect the other way counts as inactive or inconclusive; further: potency means the concentration at half of the fitted maximal effect; nearly all actives have a fitted effect of over 60% in size)
Cytochrome P450 2D6 (Homo sapiens), sequence (P10635 whole entry, looked up): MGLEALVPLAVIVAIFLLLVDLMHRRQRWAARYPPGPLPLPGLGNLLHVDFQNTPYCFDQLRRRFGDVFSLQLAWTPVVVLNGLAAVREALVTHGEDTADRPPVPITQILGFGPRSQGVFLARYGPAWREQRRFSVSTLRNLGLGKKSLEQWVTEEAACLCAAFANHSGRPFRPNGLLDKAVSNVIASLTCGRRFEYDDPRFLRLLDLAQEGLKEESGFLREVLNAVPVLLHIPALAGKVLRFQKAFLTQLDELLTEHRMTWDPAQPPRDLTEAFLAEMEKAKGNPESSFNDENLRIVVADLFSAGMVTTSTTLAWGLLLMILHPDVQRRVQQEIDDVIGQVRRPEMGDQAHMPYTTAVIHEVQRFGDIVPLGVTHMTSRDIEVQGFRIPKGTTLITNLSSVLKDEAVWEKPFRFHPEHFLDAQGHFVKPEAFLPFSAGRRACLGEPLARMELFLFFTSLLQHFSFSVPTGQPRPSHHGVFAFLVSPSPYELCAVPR
Outline: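 Luminescent read-out of luciferin formed by 5 nM human CYP2D6 demethylating 30 uM Luciferin-ME EGE (Km level) over 60 min at room temperature after NADPH regeneration addition. Data normalized to full inhibition by 1.43 uM quinidine.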

[9] = target: Muscarinic acetylcholine receptor M1 (Rattus norvegicus) (UniProt P08482); assay: qHTS Assay for Antagonists of Acetylcholine Muscarinic M1 Receptor: Kinetic Measurement of Intracellular Calcium Response (AID 943; active means well fitted curve in the direction sought with a large enough effect; an effect the other way counts as inactive or inconclusive; further: potency means the concentration at half of the fitted maximal effect; nearly all actives have a fitted effect of over 75% in size)
Muscarinic acetylcholine receptor M1 (Rattus norvegicus), sequence (P08482 whole entry, looked up): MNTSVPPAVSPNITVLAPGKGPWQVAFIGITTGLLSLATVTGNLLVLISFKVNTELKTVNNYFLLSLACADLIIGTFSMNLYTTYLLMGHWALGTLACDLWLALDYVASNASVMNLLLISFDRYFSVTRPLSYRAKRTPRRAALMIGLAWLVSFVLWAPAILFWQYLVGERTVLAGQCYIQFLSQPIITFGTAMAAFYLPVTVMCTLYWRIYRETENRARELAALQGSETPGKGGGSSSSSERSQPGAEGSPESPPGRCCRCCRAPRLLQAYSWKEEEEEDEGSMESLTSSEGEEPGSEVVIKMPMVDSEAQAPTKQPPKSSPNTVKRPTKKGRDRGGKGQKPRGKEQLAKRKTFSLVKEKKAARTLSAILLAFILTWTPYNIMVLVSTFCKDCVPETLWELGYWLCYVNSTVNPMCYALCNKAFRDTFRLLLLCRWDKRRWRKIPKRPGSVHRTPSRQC
Outline: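 Quantitative HTS in CHO-M1 (rat receptor) cells: 10 min compound exposure ahead of 100 nM carbachol, Fluo-4 fluorescence followed 4 min, value expressed as peak-to-basal ratio.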

[10] = target: Muscarinic acetylcholine receptor M1 (Rattus norvegicus) (UniProt P08482); assay: qHTS Assay for Antagonists of Acetylcholine Muscarinic M1 Receptor: Measurement of IP-One Response (AID 944; active means well fitted curve in the direction sought with a large enough effect; an effect the other way counts as inactive or inconclusive; further: potency means the concentration at half of the fitted maximal effect; nearly all actives have a fitted effect of over 75% in size)
Outline: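 Antagonism was measured as loss of carbachol-driven (EC80) IP1 accumulation in CHO cells carrying rat M1, using a homogeneous IP-One TR-FRET kit read at 620 and 665 nm.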

[11] = target: Pyruvate kinase (Leishmania mexicana) (UniProt Q27686); assay: qHTS Validation Assay for Inhibitors of Leishmania Mexicana Pyruvate Kinase (AID 945; active means well fitted curve in the direction sought with a large enough effect; an effect the other way counts as inactive or inconclusive;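 further: 0% = DMSO only neutral control wells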)
Pyruvate kinase (Leishmania mexicana), sequence (Q27686 2-499 E452W): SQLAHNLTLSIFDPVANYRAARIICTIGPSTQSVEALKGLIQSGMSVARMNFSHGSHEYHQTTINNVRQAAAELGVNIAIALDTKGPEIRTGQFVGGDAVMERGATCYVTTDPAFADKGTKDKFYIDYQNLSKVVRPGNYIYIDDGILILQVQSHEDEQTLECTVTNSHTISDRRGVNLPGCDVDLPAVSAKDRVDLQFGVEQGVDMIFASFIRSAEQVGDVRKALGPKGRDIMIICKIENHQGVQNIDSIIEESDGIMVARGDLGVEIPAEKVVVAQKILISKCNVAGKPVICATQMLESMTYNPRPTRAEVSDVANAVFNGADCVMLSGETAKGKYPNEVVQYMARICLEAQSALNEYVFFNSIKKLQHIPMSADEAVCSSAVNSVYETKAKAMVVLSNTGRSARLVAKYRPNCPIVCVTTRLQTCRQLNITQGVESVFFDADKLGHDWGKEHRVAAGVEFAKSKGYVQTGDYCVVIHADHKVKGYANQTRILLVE
Outline: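 Luminescent ATP detection (PKLight) after a 1 h room-temperature reaction of 0.2 nM LmPYK E451W mutant with 0.5 mM PEP and 0.1 mM ADP at pH 7.2. Activity is normalized to DMSO-only control wells.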

[12] = target: Pyruvate kinase PKM (Homo sapiens) (UniProt P14618); assay: qHTS Assay for Activators of Human Muscle Pyruvate Kinase (AID 954; active means well fitted curve in the direction sought with a large enough effect, not every such curve was filed as active;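 further: 0% = uninhibited enzyme and -100% = no enzyme or full thiadiazolimine inhibition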)
Pyruvate kinase PKM (Homo sapiens), sequence (P14618 whole entry, looked up): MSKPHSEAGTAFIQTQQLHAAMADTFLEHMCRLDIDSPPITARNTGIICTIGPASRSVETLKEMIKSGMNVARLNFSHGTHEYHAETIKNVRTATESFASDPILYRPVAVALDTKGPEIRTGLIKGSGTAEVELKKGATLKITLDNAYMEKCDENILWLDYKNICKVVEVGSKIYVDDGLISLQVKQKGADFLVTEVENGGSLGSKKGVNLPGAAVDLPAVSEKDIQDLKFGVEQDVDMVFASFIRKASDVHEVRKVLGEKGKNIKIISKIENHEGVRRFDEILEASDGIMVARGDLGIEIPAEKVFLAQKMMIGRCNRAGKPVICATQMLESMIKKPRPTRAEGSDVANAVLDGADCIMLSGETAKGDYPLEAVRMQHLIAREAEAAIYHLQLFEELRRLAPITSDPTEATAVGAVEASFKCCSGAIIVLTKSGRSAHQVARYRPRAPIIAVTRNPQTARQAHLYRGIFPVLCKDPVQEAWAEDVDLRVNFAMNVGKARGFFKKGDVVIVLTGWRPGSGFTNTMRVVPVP
Outline: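 ATP production by PKM2 detected via luciferase luminescence after 1 h room-temperature reaction (0.1 nM enzyme, PEP at Km 0.5 mM, ADP 0.1 mM, pH 7.2 imidazole buffer). Inhibition scaled to no-enzyme control; activation referenced to 0.3 nM enzyme wells.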

[13] = target: Alpha-galactosidase A (Homo sapiens) (UniProt P06280); assay: Counterscreen for Glucocerebrosidase Inhibitors: qHTS Assay for Human alpha-Galactosidase at pH 4.5 (AID 992; active means well fitted curve in the direction sought with a large enough effect; an effect the other way counts as inactive or inconclusive; further: 0% is about no effect)
Alpha-galactosidase A (Homo sapiens), sequence (P06280 whole entry, looked up): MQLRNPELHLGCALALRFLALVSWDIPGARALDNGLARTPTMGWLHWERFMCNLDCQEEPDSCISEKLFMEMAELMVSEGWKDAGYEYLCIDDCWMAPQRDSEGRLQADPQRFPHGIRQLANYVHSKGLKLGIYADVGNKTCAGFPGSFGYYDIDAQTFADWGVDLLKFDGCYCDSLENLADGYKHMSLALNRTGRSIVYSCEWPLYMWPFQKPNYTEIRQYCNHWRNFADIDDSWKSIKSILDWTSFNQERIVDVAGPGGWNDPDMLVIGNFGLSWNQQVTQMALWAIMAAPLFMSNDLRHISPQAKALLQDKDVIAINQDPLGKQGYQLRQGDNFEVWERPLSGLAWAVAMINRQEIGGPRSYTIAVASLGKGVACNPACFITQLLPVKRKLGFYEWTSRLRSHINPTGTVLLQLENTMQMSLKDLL
Outline: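 Fluorogenic 1536-well qHTS at pH 4.5 (citrate, Tween-20): 2 nM enzyme, 80 uM 4-MU-alpha-galactoside, 20 min room temperature, NaOH/glycine stop. Titration 0.7 nM to 77 uM, data normalized to no-enzyme and full-activity controls, Hill-fitted AC50.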

[14] = target: alpha-glucosidase (Oryza sativa, rice) (UniProt Q653V4); assay: Counterscreen for Glucocerebrosidase Inhibitors: qHTS Assay for Rice alpha-Glucosidase at pH 5.0 (AID 997; active means well fitted curve in the direction sought with a large enough effect; an effect the other way counts as inactive or inconclusive;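 further: 0% = full activity with enzyme and -100% = basal without enzyme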)
Outline: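 Endpoint fluorogenic assay at pH 5.0: compounds (0.7 nM to 77 uM) titrated against 4 nM rice enzyme and 400 uM 4-MU-alpha-glucoside for 20 min at room temperature; NaOH/glycine stop, read ex 365/em 440 nm, Hill-fitted AC50.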

[15] = target: Mitogen-activated protein kinase 10 (Mus musculus) (UniProt Q61831); assay: JNK3 AlphaScreen Assay (AID 530);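 further: kinase came from lysate of stimulated human HepG2 cells; signal reports phosphorylation of biotinylated GST-cJun 1-79 at Ser73 with 10 µM ATP; on the % scale 0 is the no-effect control and ±100 the full control effect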
Outline: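 Biotinylated GST-cJun(1-79) served as substrate for JNK3 in HepG2 lysates stimulated with IL-1beta and TNF-alpha. ATP was 10 uM final, pH 7.6. Ser73 phosphorylation was quantified by AlphaScreen (680 nm excitation).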

[16] = target: 3',5'-cyclic-AMP phosphodiesterase 4B (Homo sapiens) (UniProt Q07343); assay: qHTS Assay for Inhibitors of PDE-IV (AID 607; active means well fitted activation curve with a large enough effect in the main read-out, with a control signal flat, not every such curve was filed as active; further: % of control where 0% means no effect)
Outline: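 Cell-based read-out of cAMP via a modified cyclic nucleotide-gated channel and membrane potential dye (535/590 nm) in HEK293 cells expressing PDE4 endogenously. Compounds tested up to 22.9 uM final; 100 uM RO 20-1724 reference.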

[17] = target: Cytochrome P450 2C9 (Homo sapiens) (UniProt P11712); assay: qHTS Assay for Inhibitors and Substrates of Cytochrome P450 2C9 (AID 883; active means well fitted curve in the direction sought with a large enough effect; an effect the other way counts as inactive or inconclusive; further: on the % scale 0 is the no-effect control and ±100 the full control effect; nearly all actives have a fitted effect of over 60% in size)
Cytochrome P450 2C9 (Homo sapiens), sequence (P11712 whole entry, looked up): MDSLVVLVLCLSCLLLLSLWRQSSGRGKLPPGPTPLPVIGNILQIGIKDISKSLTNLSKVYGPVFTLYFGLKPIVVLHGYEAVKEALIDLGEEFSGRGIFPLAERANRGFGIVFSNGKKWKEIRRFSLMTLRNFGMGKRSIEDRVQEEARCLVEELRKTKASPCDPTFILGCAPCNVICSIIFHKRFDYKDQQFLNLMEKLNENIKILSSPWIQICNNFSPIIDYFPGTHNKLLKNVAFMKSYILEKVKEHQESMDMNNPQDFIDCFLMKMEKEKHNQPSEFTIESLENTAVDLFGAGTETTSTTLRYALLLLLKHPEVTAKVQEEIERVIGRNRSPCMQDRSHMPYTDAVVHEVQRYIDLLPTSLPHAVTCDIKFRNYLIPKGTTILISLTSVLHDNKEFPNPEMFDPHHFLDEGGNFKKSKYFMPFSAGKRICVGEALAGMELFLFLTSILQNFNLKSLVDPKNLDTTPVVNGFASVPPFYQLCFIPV
Outline: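 A luminogenic readout tracked human CYP2C9 (10nM) converting deoxyluciferin (100uM, at KM) in 25mM KPO4 during 60 min at 37C with regenerated NADPH. Values normalized to 57uM sulphaphenazole as complete inhibition.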

[18] = qHTS Assay for Identification of Small Molecule Agonists for Thrombopoietin (TPO) Signaling Pathway (AID 917; active means well fitted curve in the direction sought with a large enough effect; an effect the other way counts as inactive or inconclusive; further: on the % scale 0 is the no-effect control and ±100 the full control effect)
Outline: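 Stimulation at the TPO EC50 (26 pM final) was used to detect activators. Ba/F3 mouse cells bearing human TPO receptor and a luciferase reporter under the Glycoprotein IIb promoter were exposed to compounds for 24 hrs at 37 C.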

COCCCNC(=O)c1c(N)n(/N=C/c2cccnc2)c2nc3ccccc3nc12
inactive: activity change, negative = inhibition [1] -15.5% | activity, negative = inhibition [2] -20.9% | Potency [3] > 20.6 µM
active: Potency [4] 10 µM

CCCCCCc1cc2cc(-c3nnc(-c4ccccc4O)o3)c(=O)oc2cc1O
inactive: activity change, negative = inhibition [1] -3.45%
active: activity, negative = inhibition [2] 73.1% [activator] | Potency [4] 3.16 µM

CC1(C)CCN(Cc2ccccc2)C1CC#N (stereo unspecified)
inactive: activity change, negative = inhibition [1] -13.4% | activity, negative = inhibition [2] 6.87% | Potency [3] > 20.6 µM | activation [4] 7.94%

CCOC(=O)c1[nH]c2ccc(OC)cc2c1NC(=O)CCN1CCC(C)CC1
inactive: activity change, negative = inhibition [1] 8.62% | activity, negative = inhibition [2] 8.76% | Potency [3] > 20.6 µM | activation [4] -29.8%

O=C(c1ccc(=O)oc1)N1CCOCC1
inactive: activity change, negative = inhibition [1] 17.3% | activity, negative = inhibition [2] -0.795% | Potency [3] > 20.6 µM | activation [4] 5.28%

c1ccc2c(c1)NC(c1ccncc1)n1c-2nc2ccccc21 (stereo unspecified)
inactive: activity change, negative = inhibition [1] -17.1% | activity, negative = inhibition [2] -7.32% | activation [4] 15.3%

COCCNC(=O)c1c(N)n(CCC2=CCCCC2)c2nc3ccccc3nc12
inactive: activity change, negative = inhibition [1] 28.7% | Potency [3] > 20.6 µM
active: Potency [4] 10 µM

CN1CCN([C@@H]2Cc3ccccc3Sc3ccc(Cl)cc32)CC1
inactive: activity, negative = inhibition [2] 2.01% [at 38 µM] | Potency [3] > 46 µM | Potency [6] > 46 µM | Potency [7] | Potency [11] | outcome [12] | outcome [13] | outcome [14]
active: Potency [5] 12.6 µM | Potency [8] 0.398 µM | Potency [9] 1.78 µM | Potency [10] 10 µM

c1ccc(CN2CCN(c3ncnc4c3[nH]c3ccccc34)CC2)cc1
inactive: activity change, negative = inhibition [1] -15.1% | Potency [3] > 20.6 µM

Clc1ccccc1CSc1nnc(-c2ccco2)c(-c2ccco2)n1
inactive: activity change, negative = inhibition [1] 10.8% | Potency [3] > 20.6 µM

CCCCCCCCCCCCCCCCCC(=O)O[C@H](CC(=O)O)C[N+](C)(C)C
inactive: Potency [5] | activity, negative = inhibition [2] -28.3% [at 38 µM] | Potency [3] > 46 µM | Potency [15] | Potency [16] | Potency [17] | Potency [18] | Potency [11] | outcome [12] | outcome [13] | outcome [14]
active: Potency [9] 1 µM

Cc1cc(C)c(C#N)c(SCc2[nH]nc3c2C(c2ccccc2)C(C#N)=C(N)O3)n1 (stereo unspecified)
inactive: activity change, negative = inhibition [1] -21.7% | Potency [3] > 20.6 µM | activation [4] -8.62%

Reference: PubChem BioAssay (NCATS)
